Assay [1] relates to Wnt5a (protein binding on small-molecule microarray). The assay can be described thus: Wnt5a binders on small-molecule microarray, primary screen, biophysical, 635/667 nm fluorescence (AID 1142).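 Further: fluorescence read at 667 nm with signal to noise per printed feature.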 The conditions noted are these: 635 nm fluorescence, higher = more signal.
The nature of assay [2]: cell viability in Huh7 cells, primary screen, cytotoxicity control for HCV replication inhibitor project, CellTiter-Glo luminescence, basal, 48 h (AID 1143).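 Further: Huh7 hepatoma cells carrying a hepatitis C replication reporter with no stimulus; test concentration not given here.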 The conditions noted are these: Huh7 HCV replicon, higher = more signal, called active from +8 up or from −8 down.
Assay [3] can be described thus: CREB reporter modulators without forskolin, primary screen, cell-based, PC12, CRE-LacZ reporter, unstimulated (AID 1145). The conditions noted are these: no forskolin, luminescence, 4.5 h, higher = more signal, called active from +8 up or from −8 down.
Assay [4] in a line: CREB reporter modulators under forskolin, primary screen, cell-based, PC12, CRE-LacZ reporter, forskolin-stimulated (AID 1146).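 Further: PC12 cells with 6xCRE LacZ reporter stimulated by forskolin 10 µM; beta-galactosidase reporter signal reflecting CREB driven transcription.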 The conditions noted are these: luminescence, 4.5 h, higher = more signal, called active from +8 up or from −8 down.
Assay [5] deals with Streptavidin (Streptomyces avidinii) (UniProt P22629). Briefly: streptavidin binders on small-molecule microarray, primary screen, artefact control for SMM compound annotation, biophysical, 635/667 nm fluorescence (AID 1147).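 Further: signal reflects streptavidin binding to arrayed compounds as a control protein.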 As to conditions: streptavidin binding, higher = more signal.
Streptavidin (Streptomyces avidinii), sequence (P22629 whole entry, looked up): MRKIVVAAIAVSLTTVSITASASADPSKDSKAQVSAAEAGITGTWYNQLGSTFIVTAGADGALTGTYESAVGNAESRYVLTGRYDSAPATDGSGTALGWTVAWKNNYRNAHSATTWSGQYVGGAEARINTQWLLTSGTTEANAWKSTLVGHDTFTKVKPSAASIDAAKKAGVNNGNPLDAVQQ
Assay [6] can be described thus: small-molecule binders of probe aInhba, primary screen, biochemical, small-molecule microarray, 635/667 nm fluorescence (AID 1148).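 Further: score merges 667nm spot fluorescence with signal-to-noise for antibody binding to printed compounds.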 The conditions noted are these: higher = more signal.
In assay [7] the target is Torsin-1A (Homo sapiens) (UniProt O14656). Briefly: torsin A binders from cell lysate, primary screen, small-molecule microarray, wild-type, 635/667 nm (AID 1149). As to conditions: COS7 hTOR1A-WT lysate, 635 nm fluorescence, higher = more signal.
Torsin-1A (Homo sapiens), sequence (O14656 whole entry, looked up): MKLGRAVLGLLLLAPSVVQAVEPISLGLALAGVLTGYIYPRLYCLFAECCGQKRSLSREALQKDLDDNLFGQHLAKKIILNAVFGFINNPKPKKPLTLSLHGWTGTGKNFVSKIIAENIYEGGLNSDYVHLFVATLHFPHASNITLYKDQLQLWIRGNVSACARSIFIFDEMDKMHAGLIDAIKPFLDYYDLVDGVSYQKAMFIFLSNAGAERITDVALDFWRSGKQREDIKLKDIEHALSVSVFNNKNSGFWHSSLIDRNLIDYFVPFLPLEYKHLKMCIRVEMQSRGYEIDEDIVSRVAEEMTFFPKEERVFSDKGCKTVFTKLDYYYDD
Assay [8] has the same target. The assay can be described thus: small-molecule binders of mutant TOR1A in lysate, primary screen, cell lysate, small-molecule microarray, COS7 lysate, 635/667 nm fluorescence (AID 1150).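 Further: score pools 667 nm emission and signal to noise measuring lysate protein binding.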 As to conditions: COS7 hTOR1A mutant lysate, 635 nm fluorescence, higher = more signal.
Assay [9] has as its system Sonic hedgehog protein (Shh). Briefly: small-molecule binders of Shh protein, primary screen, biochemical, small-molecule microarray, 635/667 nm fluorescence (AID 1151).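 Further: Shh protein binding to compounds spotted on small-molecule microarray slides; score combines spot fluorescence intensity with signal-to-noise across triplicate slides.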 As to conditions: small-molecule microarray binding, 635 nm fluorescence; higher = more signal.

Activity calls are given as the source filed them.

As for `CO[C@H]1COC(=O)CC=C[C@H](C)COC(=O)[C@@H](OCc2ccccc2)C=C[C@@H]1C`, the composite z-score in assay [1] was -0.192; in [5], 0.846; in assay [6], -0.29; in the assay with Torsin-1A (Homo sapiens) [7], 2.67; with Torsin-1A (Homo sapiens) [8], 2.29; in [9] it was 2.06. The z-score is -4.32 (inactive) in assay [2], 0.252 (inactive) in assay [3] and -1.2 (inactive) in assay [4].
For the compound `O=C1O[C@@H](c2ccccc2)[C@@H](c2ccccc2)N2[C@@H](c3ccc(O)cc3)[C@]3(C(=O)Nc4ccc(C#CC5(O)CCCCCC5)cc43)[C@@H](C(=O)Nc3nc4ccccc4s3)[C@H]12`, the composite z-score in assay [1] was 0.285; in [5] it was 1.99; in assay [6], -0.438; with Torsin-1A (Homo sapiens) [7] it was 0.752; with Torsin-1A (Homo sapiens) [8], 0.757; in assay [9], 0.741. Besides, the z-score was -2.23 (inactive) in [2], 0.204 (inactive) in assay [3] and -0.908 (inactive) in [4].
For `COc1ccc([Si](C)(C)[C@H]2[C@H](CC(=O)N3Cc4ccccc4C[C@H]3CO)O[C@@]3(C(=O)N(Cc4cccc(N5CCOC5=O)c4)c4ccccc43)[C@@H]2C)cc1`, the composite z-score was determined as 0.341 in assay [1]; 0.0303 in assay [5]; 0.0086 in assay [6]; 0.287 with Torsin-1A (Homo sapiens) [7]; 0.383 with Torsin-1A (Homo sapiens) [8]; 1.37 in [9]. Moreover, the z-score in assay [2] is -3.32 (inactive); in assay [3] it was 5.51 (inactive); in [4], -1.25 (inactive).
With `C=CC[C@@]1(C(=O)N2CCOCC2)N=C(c2ccc(OCCCO)cc2)O[C@@H]1c1ccccc1`, the composite z-score in assay [1] was -0.0454; in assay [5], -0.0392; in assay [6], -0.151; with Torsin-1A (Homo sapiens) [7] it was 0.0827; with Torsin-1A (Homo sapiens) [8] it was 1.2; in assay [9], -0.571. Further, the z-score in assay [2] is -1.33 (inactive); in [3], 0.437 (inactive); in [4] it was -0.354 (inactive).
Take `COCCOC(=O)N1C(=O)[C@@]2(c3cc(C#CCNC(N)=O)ccc31)[C@H](c1ccc(OCCO)cc1)N1[C@H](c3ccccc3)[C@H](c3ccccc3)OC(=O)[C@H]1[C@@H]2C(=O)N1CCCCCCC1`: the composite z-score is 0.148 in assay [1]; 0.34 in [5]; 0.325 in assay [6]; 0.0499 in the assay with Torsin-1A (Homo sapiens) [7]; 0.576 in the assay with Torsin-1A (Homo sapiens) [8]; 0.932 in [9]. The z-score is -2.36 (inactive) in assay [2], -0.0566 (inactive) in assay [3] and -1.91 (inactive) in assay [4].
On to `CO[C@@H]1COC(=O)[C@H](COCc2ccccc2)NC(=O)CC=C[C@@H](C)[C@H](OC)COC(=O)[C@H](COCc2ccccc2)NC(=O)CC=C[C@H]1C`, for which the composite z-score in [1] was 0.0648; in [5], -0.405; in assay [6] it was -0.2; in the assay with Torsin-1A (Homo sapiens) [7], 0.692; in the assay with Torsin-1A (Homo sapiens) [8], 0.209; in [9], 0.839. Besides, the figures for the z-score in assay [2], in [3] and in [4] were -0.853 (inactive), 0.336 (inactive) and -0.401 (inactive), respectively.
Take `COc1ccc(-c2ccccc2[C@@H]2N[C@H](C(=O)O)CC[C@H]2C)cc1`: the composite z-score in assay [1] was -0.053; in assay [5] it was 0.376; in [6], -0.109; with Torsin-1A (Homo sapiens) [7], 0.69; with Torsin-1A (Homo sapiens) [8], 0.272; in [9] it was 0.289. For the same compound, the figures for the z-score in assay [2], in assay [3] and in assay [4] were -1.45 (inactive), 1.01 (inactive) and -0.902 (inactive), respectively.
In the case of `C=CCC(OC(C)=O)[C@@H]1[C@@H](N(Cc2cc3ccccc3o2)C(=O)Cc2ccc(F)cc2)c2cc(OCCCO)ccc2N1C(=O)c1ccc(-c2ccccc2)cc1` (stereo partly drawn), the composite z-score in assay [1] was -0.125; in assay [5], -0.117; in assay [6], -0.0313; in the assay with Torsin-1A (Homo sapiens) [7], -0.583; in the assay with Torsin-1A (Homo sapiens) [8], -0.159; in [9], 0.0351. Also, the z-score in assay [2] is 0.15 (inactive); in [3], 0.787 (inactive); in assay [4], -0.775 (inactive).
As to `COc1cccc([C@H]2N[C@H](C(=O)O)CC[C@@H]2C)c1`, the composite z-score in assay [1] was 0.04; in assay [5], 0.158; in [6], -0.111; in the assay with Torsin-1A (Homo sapiens) [7] it was 0.386; with Torsin-1A (Homo sapiens) [8], 0.403; in assay [9] it was -0.0276. Besides, the z-score in [2] was -3.79 (inactive); in assay [3] it was -0.167 (inactive); in assay [4] it was -1.61 (inactive).
Regarding `CO[C@H]1O[C@H](CO)[C@@H](OC(=O)Nc2ccccc2)[C@H](OC(=O)Nc2ccc3c(c2)OCO3)[C@@H]1OC(=O)Nc1ccc2c(c1)OCO2`, the composite z-score in assay [1] is 0.328; in assay [5], 0.232; in assay [6] it was -0.0079; in the assay with Torsin-1A (Homo sapiens) [7] it was 0.433; with Torsin-1A (Homo sapiens) [8], 0.876; in assay [9] it was 0.599. Further, the z-score in assay [2] was -3.67 (inactive); in [3] it was 0.185 (inactive); in [4] it was -2.4 (inactive).
Consider `C=CCNC(=O)[C@@H]1[C@H]2C(=O)O[C@H](c3ccccc3)[C@H](c3ccccc3)N2[C@H](c2ccc(OCCO)cc2)[C@@]12C(=O)N(C(=O)OCCOC)c1ccc(C#CC3(O)CCCCCC3)cc12`, for which the composite z-score in assay [1] came out at 0.281; in [5], 0.788; in [6], 0.167; with Torsin-1A (Homo sapiens) [7], 0.42; with Torsin-1A (Homo sapiens) [8], 0.469; in assay [9], 1.1. In addition, the figures for the z-score in assay [2], in [3] and in assay [4] were -6.19 (inactive), -0.87 (inactive) and -1.59 (inactive), respectively.
On to `COC(=O)c1c(CC[C@@H](CO)NC(=O)N[C@H](Cn2cc(-c3cncn3C)nn2)C(C)C)oc(C(C)=O)c1C(=O)OC`, for which the composite z-score is 0.0781 in assay [1]; 0.341 in [5]; -0.282 in [6]; 0.422 in the assay with Torsin-1A (Homo sapiens) [7]; 0.368 in the assay with Torsin-1A (Homo sapiens) [8]; 0.75 in [9]. Further, the values for the z-score in [2], in [3] and in assay [4] were -3.48 (inactive), 1.01 (inactive) and -1.4 (inactive), respectively.

(Values after PubChem BioAssay.)
